Molecules are shown by their SMILES. This is part of a sample that, as a whole, favours compounds with a hit. Of some 79,000 tested, about 15% had one in any assay. A number with no mark means an inactive call. Activity calls are given as the source filed them. Cut-off read from the data, not from the text of the source: active = growth inhibition above about 70%; inactive = the rest.

The nature of this test: NCI Yeast Anticancer Drug Screen. Data for the mlh1 strain (AID 171).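 Note: 0% = growth of vehicle-treated control cultures of the same strain.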 As to conditions: S. cerevisiae mlh1 strain growth inhibition; at 33.0 µM; hits give high values. The gist of the method:
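Yeast screen: mutant strain plus compound, growth scored against vehicle control wells.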
`CNC(=O)OCc1c(COC(=O)NC)c(C)n(-c2ccc(Cl)c(Cl)c2)c1C`: the growth inhibition is 97% (active). The value for `COc1ccc2nc(N/N=C/c3sccc3C)cc(C)c2c1` was 97% (active); that for `O=C(O)/C=C\C(=O)NNc1ccc(Br)cc1` was 98% (active). In the case of `COc1ccc2nc3cccc([N+](=O)[O-])c3c(NCCCO)c2c1`, the growth inhibition is 97% (active). For `CCN(CC)CCSc1c2ccccc2nc2cc(NCC(=O)Nc3ccccc3-c3ccccc3NC(=O)CNc3ccc4c(SCCN(CC)CC)c5ccccc5nc4c3)ccc12` the value was 80% (active).

Regarding `Cc1ccc(N(C=O)c2c([N+](=O)[O-])cc([N+](=O)[O-])c3c2=[N+]([O-])CN=3)cc1`, the growth inhibition is 94% (active). Turning to `COc1ccc(C(=O)OCCc2ccccc2)cc1`, the growth inhibition was 1%. The value for `COc1ccc(C(=O)NCCN(C)C)c2nc3ccccc3cc12` was 29%; that for `NCC(O)CSCc1ccc(Cl)cc1` (stereo unspecified) was -1%. Regarding `O=c1[nH]c(=O)n(CCCO)cc1F`, the growth inhibition is -15%.

Regarding `COc1ccc(/C(=N/O)c2ccccc2C2=Nc3ccccc3C(NCc3ccccc3)O2)cc1C` (stereo unspecified), the growth inhibition is 14%. For `CCCC(=O)OC(OC(=O)CCC)c1ccc([N+](=O)[O-])o1` the value was 7%; for `O=C(/C(=C/c1ccccc1)CBr)c1ccccc1`, 97% (active); for `O=C(Cc1ccccc1F)NC1=C(Cl)C(=O)c2ccccc2C1=O`, 3%.

As to `Cc1cccc(N2CCN(C(=O)/C(=C/c3ccccc3)NC(=O)c3ccccc3)CC2)c1`, the growth inhibition is 41%.

In the case of `c1cc(Nc2ccc3c(c2)OCO3)c2cc(C3CCCCC3)ccc2n1`, the growth inhibition is 2%.

For the origin of these results see PubChem BioAssay (NCI).
